What all share (assay): log2 fold change, soluble protein after heating vs DMSO (PISA); higher = thermal stabilisation; K562 lysate, 10 uM; active = over 0.2 and 3.5 SD of the protein, either way, in both replicates (recomputed)
Compound in one assay: C#Cc1cccc(Nc2ncnc3cc(OCCOC)c(OCCOC)cc23)c1 [erlotinib]
In short, it runs like this:
(§1)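 The values are log-two fold changes in thermal stability compared with solvent controls and come from duplicates. They were obtained by TMTpro 16plex LC-MS/MS, with channel sums equalised, on the supernatant after 21,000xg for 90 min. That supernatant came from crude K562 extract at 1 mg/mL protein treated with 10 μM compound for 30 min, heated for 3 min across 48°C-58°C, pooled and brought to 0.5% NP-40 at 4°C.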

Compound in assay [1]: C1=CC(=CC=C1C2=NC3=C(N2)C=C(C=C3)C(=O)N)OC4=CC=C(C=C4)Cl
In a few lines:
as §1

Compound in assay [2]: C1=CC2=NC=CN=C2C=C1/C=C/3\C(=O)NC(=O)S3
In a few lines:
as §1

Compound in assay [3]: C1=CC=C(C=C1)C2=NC(=C(N2)C3=CC=NC=C3)C4=CC(=C(C=C4)Cl)O
In a few lines:
as §1

Compound in another assay: C1COCCN1CCN2C3=CC=CC=C3N=C2NC(=O)C4=CC(=CC=C4)[N+](=O)[O-] [IRAK-1-4 Inhibitor I]
In a few lines: as §1

Compound in another assay: C=CC(=O)N1CCC[C@@H](n2nc(-c3ccc(Oc4ccccc4)cc3)c3c(N)ncnc32)C1 [ibrutinib]
In short, it runs like this:
as §1

Compound in assay [4]: CC(=O)c1cnc2ccc(-c3cc(Cl)c(O)c(Cl)c3)nc2c1N[C@H]1CC[C@H](CN(C)C)CC1
In a few lines:
as §1

Compound in the next assay: CC(C)(C)Cn1c(N)nc2ccc(-c3[nH]c(C(C)(C)C)nc3-c3ccc(F)cc3)nc21 [ralimetinib]
In short, it runs like this: as §1

Compound in assay [5]: CC(C)(O)CC(=O)NCCn1ccc2ncnc(Nc3ccc(Oc4cccc(C(F)(F)F)c4)c(Cl)c3)c21
In a few lines: as §1

Compound in assay [6]: CC(C)C1=C2N=C(C=C(N2N=C1)NCC3=CC=CC=C3)NCCCCCCN
In short, it runs like this:
as §1

Compound in assay [7]: CC1=C(C=C(C=C1)NC(=O)C2=CC(=CC=C2)N(C)C)NC(=O)C3=CC=C(C=C3)O
In a few lines:
as §1

Compound in assay [8]: CC1=CC=C(C=C1)SC2=C3C=C(SC3=CN=C2)C(=O)N
In short, it runs like this:
as §1

Compound in assay [9]: CC1=C(C(CC(=O)N1)C2=CC=C(C=C2)C(F)(F)F)C(=O)NC3=C(C=C4C(=C3)C=NN4)F
In a few lines:
as §1

Compound in assay [10]: C/C(=N\NC(=O)C1=CC(=CC=C1)S(=O)(=O)N2CCOCC2)/C3=C(C=CC(=C3)Cl)O
In a few lines:
as §1

Compound in assay [11]: C1=CC2=C(C=CC(=C2)/C=C\3/C(=O)NC(=NCC4=CC=CS4)S3)N=C1
In short, it runs like this: as §1

Compound in assay [12]: C1=CC=C2C(=C1)C3=NNC4=CC=CC(=C43)C2=O
In short, it runs like this:
as §1

Compound in assay [13]: C1CCN(C1)C(=O)NC2=CC=CC(=C2)NC3=NC=C(C(=N3)NCCC4=CN=CN4)Br
In short, it runs like this: as §1

Compound in assay [14]: C1CN(CCC1(CC2=CC=C(C=C2)Cl)N)C3=NC=NC4=C3C=CN4
In a few lines: as §1

Compound in assay [15]: CC1=C(C2=C(C=C1)C(=O)C3=CC=CC=C3N2CCCN)C
In a few lines: as §1

Compound in assay [16]: CC1=C(C=C(C=C1)NC(=O)C2=CC(=CC=C2)C(C)(C)C#N)NC3=CC4=C(C=C3)N=CN(C4=O)C
In a few lines:
as §1

About 8,800 targets were measured; listed, in parts, are those with a hit and a random draw of the rest. About 0.5% of all pairs of compound and target were hits. Values without a mark were called inactive.

UniProt Q16816, sequence (Q16816 whole entry, looked up): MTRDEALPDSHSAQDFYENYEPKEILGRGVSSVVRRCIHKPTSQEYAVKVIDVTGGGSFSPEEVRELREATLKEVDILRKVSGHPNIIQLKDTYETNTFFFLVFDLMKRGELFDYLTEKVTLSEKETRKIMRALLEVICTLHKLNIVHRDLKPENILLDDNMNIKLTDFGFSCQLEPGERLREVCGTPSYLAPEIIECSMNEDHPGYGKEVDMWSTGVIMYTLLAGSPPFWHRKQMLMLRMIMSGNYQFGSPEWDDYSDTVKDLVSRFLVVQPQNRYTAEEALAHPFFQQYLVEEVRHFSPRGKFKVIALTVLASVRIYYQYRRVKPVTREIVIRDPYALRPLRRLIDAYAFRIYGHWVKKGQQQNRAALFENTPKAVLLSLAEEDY
UniProt P45877, sequence (P45877 whole entry, looked up): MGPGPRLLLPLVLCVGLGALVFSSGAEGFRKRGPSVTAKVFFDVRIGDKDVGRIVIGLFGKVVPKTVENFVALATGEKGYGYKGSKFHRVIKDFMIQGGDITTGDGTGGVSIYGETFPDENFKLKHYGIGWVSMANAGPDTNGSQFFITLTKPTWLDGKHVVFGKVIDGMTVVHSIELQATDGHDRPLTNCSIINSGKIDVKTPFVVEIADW
UniProt A8CG34, sequence (A8CG34 whole entry, looked up): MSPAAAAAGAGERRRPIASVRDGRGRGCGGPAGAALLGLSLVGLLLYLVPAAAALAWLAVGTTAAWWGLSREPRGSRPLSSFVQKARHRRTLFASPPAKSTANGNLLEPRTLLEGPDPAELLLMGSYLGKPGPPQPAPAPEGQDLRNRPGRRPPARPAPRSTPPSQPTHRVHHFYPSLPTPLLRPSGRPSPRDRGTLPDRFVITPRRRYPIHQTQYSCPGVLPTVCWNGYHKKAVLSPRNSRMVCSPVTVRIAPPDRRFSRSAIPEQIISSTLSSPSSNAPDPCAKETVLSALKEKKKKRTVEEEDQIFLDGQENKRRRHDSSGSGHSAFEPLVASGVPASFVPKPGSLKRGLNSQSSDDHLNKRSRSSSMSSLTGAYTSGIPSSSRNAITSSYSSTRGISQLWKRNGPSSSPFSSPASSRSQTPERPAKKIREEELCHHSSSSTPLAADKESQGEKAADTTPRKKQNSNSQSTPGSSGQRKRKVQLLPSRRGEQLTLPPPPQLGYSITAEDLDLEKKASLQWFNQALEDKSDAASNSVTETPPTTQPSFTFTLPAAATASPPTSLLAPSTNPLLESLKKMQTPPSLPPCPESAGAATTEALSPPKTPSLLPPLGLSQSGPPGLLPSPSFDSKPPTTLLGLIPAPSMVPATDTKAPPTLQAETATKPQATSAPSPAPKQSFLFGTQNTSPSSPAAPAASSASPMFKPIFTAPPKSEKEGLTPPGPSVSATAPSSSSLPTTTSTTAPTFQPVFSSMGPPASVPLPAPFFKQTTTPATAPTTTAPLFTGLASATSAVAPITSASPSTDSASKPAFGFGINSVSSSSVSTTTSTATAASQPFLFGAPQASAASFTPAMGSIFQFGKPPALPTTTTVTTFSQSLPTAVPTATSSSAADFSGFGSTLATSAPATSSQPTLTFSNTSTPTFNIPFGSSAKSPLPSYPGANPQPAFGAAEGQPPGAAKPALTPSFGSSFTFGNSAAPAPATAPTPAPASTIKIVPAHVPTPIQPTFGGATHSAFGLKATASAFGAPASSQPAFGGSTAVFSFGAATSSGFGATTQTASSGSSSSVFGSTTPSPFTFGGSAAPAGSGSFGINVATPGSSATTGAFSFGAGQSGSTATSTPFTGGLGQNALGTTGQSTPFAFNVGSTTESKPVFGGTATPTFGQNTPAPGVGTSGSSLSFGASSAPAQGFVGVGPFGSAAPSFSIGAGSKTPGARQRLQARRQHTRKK
UniProt P78364, sequence (P78364 whole entry, looked up): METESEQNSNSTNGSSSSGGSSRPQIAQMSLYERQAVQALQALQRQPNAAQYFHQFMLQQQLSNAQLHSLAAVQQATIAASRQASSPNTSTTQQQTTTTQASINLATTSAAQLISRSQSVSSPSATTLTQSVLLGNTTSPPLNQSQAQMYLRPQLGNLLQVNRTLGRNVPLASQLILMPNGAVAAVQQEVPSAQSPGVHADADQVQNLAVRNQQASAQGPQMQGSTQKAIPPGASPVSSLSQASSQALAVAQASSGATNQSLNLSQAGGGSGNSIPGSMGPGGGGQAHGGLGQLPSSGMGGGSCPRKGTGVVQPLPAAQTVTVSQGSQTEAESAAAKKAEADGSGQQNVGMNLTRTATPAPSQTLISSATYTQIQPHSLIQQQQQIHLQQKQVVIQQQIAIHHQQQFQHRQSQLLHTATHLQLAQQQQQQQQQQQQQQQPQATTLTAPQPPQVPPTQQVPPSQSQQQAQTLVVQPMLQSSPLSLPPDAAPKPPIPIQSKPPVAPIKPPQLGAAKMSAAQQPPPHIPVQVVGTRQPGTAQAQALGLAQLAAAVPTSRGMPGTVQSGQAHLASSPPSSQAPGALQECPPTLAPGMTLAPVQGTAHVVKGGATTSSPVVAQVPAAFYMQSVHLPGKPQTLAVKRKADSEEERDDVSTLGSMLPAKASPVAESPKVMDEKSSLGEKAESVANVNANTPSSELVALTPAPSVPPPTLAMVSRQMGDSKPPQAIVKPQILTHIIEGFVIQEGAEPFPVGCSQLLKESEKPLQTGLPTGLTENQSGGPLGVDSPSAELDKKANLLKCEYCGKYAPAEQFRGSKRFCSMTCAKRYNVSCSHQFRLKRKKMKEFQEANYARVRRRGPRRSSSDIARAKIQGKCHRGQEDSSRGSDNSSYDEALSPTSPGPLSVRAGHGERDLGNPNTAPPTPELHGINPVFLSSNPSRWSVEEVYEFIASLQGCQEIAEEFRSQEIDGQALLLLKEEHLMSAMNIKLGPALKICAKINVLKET
UniProt O75928, sequence (O75928 whole entry, looked up): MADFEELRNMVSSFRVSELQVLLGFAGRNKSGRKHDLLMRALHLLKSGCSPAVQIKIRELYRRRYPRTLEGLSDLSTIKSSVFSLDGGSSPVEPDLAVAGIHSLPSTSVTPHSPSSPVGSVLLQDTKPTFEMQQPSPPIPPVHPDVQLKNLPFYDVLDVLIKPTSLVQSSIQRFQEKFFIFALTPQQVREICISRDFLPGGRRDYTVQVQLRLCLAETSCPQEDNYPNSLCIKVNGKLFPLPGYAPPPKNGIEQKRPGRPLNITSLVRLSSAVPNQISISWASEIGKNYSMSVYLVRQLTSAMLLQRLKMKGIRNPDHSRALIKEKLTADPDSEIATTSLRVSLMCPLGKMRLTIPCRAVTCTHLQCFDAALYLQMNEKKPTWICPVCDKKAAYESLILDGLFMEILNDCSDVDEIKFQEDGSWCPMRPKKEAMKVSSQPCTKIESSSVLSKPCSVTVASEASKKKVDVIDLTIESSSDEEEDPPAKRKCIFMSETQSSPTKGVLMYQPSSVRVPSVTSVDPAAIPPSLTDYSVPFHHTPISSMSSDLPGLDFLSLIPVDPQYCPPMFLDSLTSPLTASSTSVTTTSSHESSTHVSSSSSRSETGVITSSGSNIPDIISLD
UniProt Q9BRQ0, sequence (Q9BRQ0 whole entry, looked up): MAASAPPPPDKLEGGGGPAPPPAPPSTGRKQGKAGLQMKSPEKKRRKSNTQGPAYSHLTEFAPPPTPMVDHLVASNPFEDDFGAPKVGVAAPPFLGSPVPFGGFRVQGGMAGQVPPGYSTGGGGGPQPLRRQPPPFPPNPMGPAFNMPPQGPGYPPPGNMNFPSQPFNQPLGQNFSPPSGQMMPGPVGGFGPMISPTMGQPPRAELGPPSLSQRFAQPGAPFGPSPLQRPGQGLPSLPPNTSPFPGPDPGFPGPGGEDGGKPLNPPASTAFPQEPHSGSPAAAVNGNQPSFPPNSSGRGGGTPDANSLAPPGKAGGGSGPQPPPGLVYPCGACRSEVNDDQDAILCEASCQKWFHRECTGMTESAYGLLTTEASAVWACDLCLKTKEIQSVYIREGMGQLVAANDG
UniProt Q9BY49, sequence (Q9BY49 whole entry, looked up): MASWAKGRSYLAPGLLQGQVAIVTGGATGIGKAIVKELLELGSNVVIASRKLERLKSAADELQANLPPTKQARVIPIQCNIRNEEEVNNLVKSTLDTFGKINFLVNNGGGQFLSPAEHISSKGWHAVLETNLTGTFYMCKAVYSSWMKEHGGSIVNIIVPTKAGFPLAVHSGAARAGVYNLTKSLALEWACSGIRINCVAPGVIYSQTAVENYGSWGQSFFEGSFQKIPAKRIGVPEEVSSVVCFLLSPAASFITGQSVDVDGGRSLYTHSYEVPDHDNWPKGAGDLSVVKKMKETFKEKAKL

As for POM121C (UniProt A8CG34), the log2 fold change with erlotinib is 0.001; in assay [1] it was 0.027; in [2], 0.032; in [3] it was -0.064; with IRAK-1-4 Inhibitor I it was -0.069; in the assay with ibrutinib, -0.167. Moreover, the log2 fold change was 0.008 in assay [4]; -0.127 with ralimetinib; 0.016 in assay [5]; 0.028 in assay [6]; -0.028 in [7]; 0.034 in assay [8].

As for PPT2, A0A140T9Y1, the log2 fold change in [9] is -0.142.

As to PHKG1 isoform 2 (UniProt Q16816), the log2 fold change with erlotinib was 0.003; in [10] it was -0.127; in [1], 0.187; in [11] it was 0.061; in [3], 0.029; in assay [12] it was 0.399. The log2 fold change is 0.157 in [13]; 0.014 in [14]; -0.102 in the assay with IRAK-1-4 Inhibitor I; 0.595 in [4]; 0.02 with ralimetinib; -0.016 in assay [5]. Moreover, the log2 fold change in assay [6] was -0.003; in [9], -0.117; in [15], -0.196; in assay [16], 0.017; in assay [7], -0.02; in [8] it was -0.086.

As to PECR (UniProt Q9BY49), the log2 fold change in [13] is -0.004; in [14] it was 0.056.

Regarding PHC1 (UniProt P78364), the log2 fold change in [10] was 0.032; in assay [11], -0.004; in assay [2] it was -0.075; in [12] it was -0.051; in assay [13], 0.021; in assay [14] it was -0.01. Further, the log2 fold change with ibrutinib is 0.027; in assay [9], 0.044; in assay [15], -0.117; in assay [16] it was 0.443 (active).

On to PPIC (UniProt P45877), for which the log2 fold change with erlotinib is 0.049; in assay [10], -0.042; in assay [1], 0.119; in assay [11], 0.025; in assay [2], 0.265; in assay [3], -0.032. Further, the log2 fold change in assay [12] is 0.036; in the assay with IRAK-1-4 Inhibitor I it was 0.06; with ibrutinib it was 0.278; with ralimetinib, -0.17; in assay [5] it was 0.057; in assay [6], -0.021. The log2 fold change in [9] is -0.139; in [15], 0.138; in assay [16] it was 0.102; in assay [7], 0.05.

For PYGO2 (UniProt Q9BRQ0), the log2 fold change in the assay with erlotinib is -0.047; in assay [1], 0.045; in assay [2], -0.039; in assay [3] it was 0.115; in assay [13] it was 0.012; in assay [14], 0.049. The log2 fold change with IRAK-1-4 Inhibitor I is 0.051; with ibrutinib, 0.064; in the assay with ralimetinib, 0.151; in assay [5] it was -0.122; in assay [6], -0.001; in [9], 0.005. Besides, the log2 fold change is 0.044 in [15], 0.011 in assay [16] and -0.061 in assay [7].

On to PCBP2 (UniProt F8VRH0), for which the log2 fold change in the assay with erlotinib is 0.084; in assay [1], -0.182; in assay [3], -0.092; with IRAK-1-4 Inhibitor I, 0.11; in [4], -0.014; with ralimetinib, 0.087. For the same target, the log2 fold change in assay [5] is -0.033; in assay [6], 0.051; in assay [9], 0.129; in assay [16] it was 0.017; in assay [7], 0.012; in assay [8], 0.027.

Take PCBP2 (UniProt F8W0G4): the log2 fold change with erlotinib is -0.117; in assay [10], -0.36; in assay [1] it was -0.007; in assay [11], -0.102; in assay [2], 0.022; in assay [3] it was 0.005. The log2 fold change in assay [12] was -0.236; in assay [13] it was -0.241; in assay [14], 0.079; with IRAK-1-4 Inhibitor I, 0.093; with ibrutinib, -0.27; with ralimetinib, -0.061. In addition, the log2 fold change in assay [5] was -0.282; in assay [6], -0.175; in assay [9], -0.045; in [15], -0.083; in assay [7], 0.049.

As for PFN1 (UniProt I3L3D5), the log2 fold change in assay [2] is 0.054; in [3], 0.045; in assay [13] it was 0.009; in assay [14] it was 0.03; with IRAK-1-4 Inhibitor I, 0.005; in the assay with ibrutinib, -0.045. In addition, the log2 fold change in assay [4] is -0.053; in the assay with ralimetinib, 0.045; in [5], -0.033; in [9], -0.013; in assay [7], 0; in assay [8], 0.031.

Turning to POLR2F (UniProt U3KPV3), the log2 fold change in [13] is -0.055; in assay [14], 0.084; in [15] it was 0.223.

For PDE4DIP (UniProt E9PS60), the log2 fold change with erlotinib was 0.026; in assay [10] it was -0.056; in assay [1], -0.13; in assay [11], 0.044; in [12] it was 0.039; in [13], 0.114. Also, the log2 fold change in assay [14] was 0.063; in [6] it was 0.037; in assay [9], -0.113; in assay [15], 0.076; in assay [16], 0.234.

With PIAS2 (UniProt O75928), the log2 fold change is 0.043 with erlotinib; -0.277 in assay [10]; 0.035 in assay [1]; 0 in [11]; 0.019 in assay [3]; 0.039 in [12]. Also, the log2 fold change was 0.037 in assay [13]; -0.002 in assay [14]; 0.053 with IRAK-1-4 Inhibitor I; 0.019 with ralimetinib; 0.006 in assay [5]; -0.017 in assay [6]. Moreover, the log2 fold change in assay [9] was 0.039; in assay [15], 0.052; in assay [16], -0.001; in assay [7], -0.002.

The values above are taken from the supplement of paper PMC10849652.
